Records with an inconclusive call do not appear. Values without a mark were called inactive. The source made the active and inactive calls. The call rests on the fitted dose curve; in most records, active means well fitted inhibition curve with a large enough effect in the repeat runs; inconclusive means weak or mixed curves; inactive means no such curve, though single readings can be large or run the other way.
Experiment: qHTS assay to identify small molecule antagonists of the estrogen related receptor (ERR) signaling pathway from Tox21 library (AID 1224848); further: nearly all actives have a fitted effect of over 50% in size
Settings: ERR reporter cell line, luciferase antagonist mode, 18 h; series mostly up to 92.4 µM; activity, negative = inhibition: at the top concentration
Excerpt: U.S. Tox21 Program National Center for Advancing Translational Sciences [NCATS] NIH Chemical Genomics Center [NCGC] U.S. Environmental Protection Agency [EPA] National Institutes of Environmental Health Sciences [NIEHS] National Toxicology Program [NTP] U.S. Food and Drug Administration [FDA] Tox21 Assay Overview: Estrogen related receptors (ERRs), the first orphan nuclear receptors discovered, play an important role in the control of cellular energy metabolism. ERRs are required for high-energy production in response to the environmental challenges. ERR-alpha was also identified as an adverse marker for breast cancer progression; ERR-alpha-positive tumors have a poor prognosis. To screen and to identify environmental compounds that perturb the ERR signaling pathways could provide valuable information for potential therapeutic or preventive measures in the treatment of metabolic disease. For identifying ERR antagonists, ERR cell line (provided by NTP) has been used to screen Tox21 10K library.
Tox21 Assay Protocol Summary: The ERR cells were dispensed at 2,000 cells/5 ul/well in 1536-well white plates using a Multidrop dispenser. After the assay plates were incubated at a 37 C/5% CO2 incubator for 6 hours, 23 nL of compounds dissolved in DMSO, positive and negative controls or DMSO only was transferred to the assay plate by a pin tool. The plates were incubated at 37 C for 18 hours. 4 ul/well of One-Glo reagent was added into the assay plates using a Flying Reagent Dispenser. After 30-minute incubation at room temperature, the luminescence intensity in the plates was measured using a ViewLux plate reader.
For `NCc1ccccc1`, the “activity, negative = inhibition” value was 18.3%. For `O=C(O)C1CCC(C(=O)O)CC1` (stereo not given), the “activity, negative = inhibition” value was 19.3%. In the case of `C=CC[N+]1([C@H]2C[C@H]3[C@@H]4CC[C@H]5C[C@H](OC(C)=O)[C@@H](N6CCCCC6)C[C@]5(C)[C@H]4CC[C@]3(C)[C@H]2OC(=O)CC)CCCCC1`, the “activity, negative = inhibition” value is reported as -0.18% [at 42.5 µM]. In the case of `CCC(=O)OC(C)(C)C1CC=C(C)CC1` (stereo not given), the “activity, negative = inhibition” value is reported as -14.6%. With `CC(C)(C)c1ccc(OCC2CO2)cc1` (stereo not given) the “activity, negative = inhibition” value was 4.88%. For `Oc1ccc(C(O)CNCCCCCCNCC(O)c2ccc(O)c(O)c2)cc1O` (stereo not given), the “activity, negative = inhibition” value was 1.62% [at 42.5 µM]. In the case of `O=C(c1ccc(O)cc1)c1ccc(O)cc1`, the “activity, negative = inhibition” value is reported as 56.6%. With `Cn1c(=O)c2c(ncn2CC(O)CO)n(C)c1=O` (stereo not given) the “activity, negative = inhibition” value was 11.8% [at 42.5 µM]. In the case of `CCN(CC)C(C)=O`, the “activity, negative = inhibition” value is reported as 4.38%. With `CCCc1ccccc1` the “activity, negative = inhibition” value was 3.87%. For `Cc1ccc(C(N)=O)cc1N`, the “activity, negative = inhibition” value was -0.169%. For `CC(=O)[C@@]1(O)CC[C@H]2[C@@H]3C[C@H](C)C4=CC(=O)CC[C@]4(C)[C@H]3CC[C@@]21C`, the Potency was 23.7 µM (active). With `CC(=O)/C(C)=C/C1C(C)=CCCC1(C)C` (stereo not given) the “activity, negative = inhibition” value was 9.22%. For `Cc1ccccc1N=Nc1ccc(N=Nc2c(O)ccc3ccccc23)c(C)c1`, the “activity, negative = inhibition” value was 17.9% [at 42.5 µM]. For `CC(C)(C)c1cc(O)c(C(C)(C)C)cc1O`, the Potency was 24.3 µM (active). With `CN1CCC(=C2c3ccccc3C=Cc3ccccc32)CC1` the “activity, negative = inhibition” value was 4.12% [at 42.5 µM]. In the case of `O=C(O)Cn1c(C(=O)Nc2nc(-c3ccccc3Cl)cs2)cc2ccccc21`, the “activity, negative = inhibition” value is reported as 19.1% [at 42.5 µM]. In the case of `O=C(C(=O)c1ccc(Br)cc1)c1ccc(Br)cc1`, the activity, negative = inhibition is reported as -0.511% [at 19 µM]. In the case of `Nc1nc(CC(=O)O)cs1`, the Potency is reported as 61.3 µM (active). In the case of `CC/C(=C\C(=N/O)C(N)=O)C(C)[N+](=O)[O-]` (stereo not given), the “activity, negative = inhibition” value is reported as 6.05%. With `O=C(O)[C@@H]1[C@H]2C[C@H]3c4[nH]c5ccccc5c4CCN3C[C@@H]2CC[C@@H]1O` the “activity, negative = inhibition” value was 2.98% [at 42.5 µM]. For `CN1CCN(C2=Nc3ccccc3Sc3ccc(Cl)cc32)CC1`, the “activity, negative = inhibition” value was 1.87% [at 42.5 µM]. In the case of `N[C@H]1C(O)O[C@H](CO)[C@H](O)[C@@H]1O` (stereo not given in full), the “activity, negative = inhibition” value is reported as 1.65%. In the case of `O=C1[C@H](CC[C@H](O)c2ccc(F)cc2)[C@@H](c2ccc(O)cc2)N1c1ccc(F)cc1`, the Potency is reported as 26.6 µM (active). With `C=CCCCCCC` the “activity, negative = inhibition” value was 8.06%. With `Cn1sccc1=O` the Potency was 48.6 µM (active). In the case of `Cc1ccc(C(=O)C(C)CN2CCCCC2)cc1` (stereo not given), the “activity, negative = inhibition” value is reported as 8.41% [at 42.5 µM]. In the case of `Cn1c(NCCN(CCO)CCCc2ccc([N+](=O)[O-])cc2)cc(=O)n(C)c1=O`, the “activity, negative = inhibition” value is reported as 7.05% [at 42.5 µM]. With `CCCCCCCCCO` the “activity, negative = inhibition” value was 7.69%. In the case of `O=[N+]([O-])c1cccc(Cl)c1Cl`, the “activity, negative = inhibition” value is reported as 3.74%. For `CC(=O)CC(=O)c1ccccc1`, the “activity, negative = inhibition” value was 28.2%. With `Nc1ccc(C(=O)Nc2ccccc2N)cc1` the “activity, negative = inhibition” value was 39.2% [at 42.5 µM]. For `NC(N)=N/N=C/c1c(Cl)cccc1Cl`, the “activity, negative = inhibition” value was -28% [at 42.5 µM]. For `NC1CCN(c2nc3c(cc2F)c(=O)c(C(=O)O)cn3-c2ccc(F)cc2F)C1` (stereo not given), the “activity, negative = inhibition” value was 44.9% [at 42.5 µM]. For `Cc1occc1S`, the “activity, negative = inhibition” value was 14.9%. `O=C(CCN1CCN2CCCC2C1)N1c2ccccc2Sc2ccc(Cl)cc21` (stereo not given) gave an activity, negative = inhibition of -23.7% [at 19 µM]. With `C[C@H](CCC(=O)O)[C@H]1CC[C@H]2[C@@H]3[C@H](O)C[C@@H]4C[C@H](O)CC[C@]4(C)[C@H]3CC[C@]12C` the “activity, negative = inhibition” value was -13%. In the case of `CCCC[C@H]1CN(CC2CCOCC2)C(=O)OC12CCN(C1(C)CCN(C(=O)c3c(C)ncnc3C)CC1)CC2`, the “activity, negative = inhibition” value is reported as 0.173%. For `CCN(CC)CCc1nc(-c2ccccc2)no1`, the “activity, negative = inhibition” value was 1.31% [at 42.5 µM]. With `Cc1ccc(C)o1` the “activity, negative = inhibition” value was 1.12%.
On the % scale 0 is the no-effect control and ±100 the full control effect; potency means the concentration at half of the fitted maximal effect.
